Hits are enriched below; roughly 1.1% of the tested compounds scored in any of these assays.
Apoferritin bind = binds horse apoferritin like a general anesthetic; apoferritin/1-aminoanthracene competitive binding, fluorescence; Potency, µM (titrated, usually from 77.5 µM), for the others: at the highest dose activity change, negative = displacement, actives largely listed as inhibitors; 0.074% of 350,000 active; note: % is set by controls: 0 for no effect and ±100 for the full control effect; nearly all actives have a fitted effect of over 20% in size
Target sequence (P02791 2-175 limits assumed): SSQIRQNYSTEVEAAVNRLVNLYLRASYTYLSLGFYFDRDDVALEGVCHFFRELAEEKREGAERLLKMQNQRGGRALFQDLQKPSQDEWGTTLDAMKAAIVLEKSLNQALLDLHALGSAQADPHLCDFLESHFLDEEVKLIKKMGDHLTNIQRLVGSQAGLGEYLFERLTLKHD
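Horse-spleen apoferritin (10 uM) was mixed with 50% saturated 1-aminoanthracene in PBS, exposed to compounds for 10 min at room temperature, and read for fluorescence (ex 380 nm, em 535 nm). Competitive displacement was fitted with a four-parameter Hill equation.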
Glioma ERSR ind = inducers of ER stress response in human glioma cells. U87-MG GRP78 promoter luciferase reporter, 16 h. Potency, µM, without a hit: top-dose activation, actives largely listed as activators. 0.02% of 420,000 active. AID 602332; note: series mostly up to about 76 µM; % of control where 0% means no effect; nearly all actives have a fitted effect of over 35% in size
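ERSR induction read as luciferase luminescence (Bright-Glo, 10 min at room temperature) in stably transfected human U87-MG glioma cells exposed to compounds for 16 h, using GRP78 as sensor.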
BCR signal inh = chronic active BCR signaling inhibition | ABC-DLBCL IkBa-CBG/CBR reporter, luminescence ratio, 4 h | Potency, µM (titrated, usually from 46.1 µM), inactives show at the top dose activity change, negative = inhibition, actives largely listed as inhibitors | 0.05% of 340,000 active | AID 493014; active = well fitted inhibition curve with a large enough effect in the signal ratio, with a control signal flat, not every such curve was filed as active; inconclusive = small, poorly fitted or top-dose-only effect, or effect the other way, or a change in a side signal; the % refers to the signal ratio;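 note: plate controls were basal doxycycline-induced cells for no effect and cells given 10 µM MG132 for full effect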
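Compounds up to 46 uM were incubated four hours with TMD8 cells whose green CBG68 luciferase is fused to IkappaBalpha; red CBR luminescence normalised the signal, and concentration-effect curves were fitted to fusion, red and ratio data.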
12-LOX inh = blocks human arachidonate 12S-lipoxygenase; purified 12hLO, xylenol orange hydroperoxide absorbance; P18054; 1.1% of 580,000 active; Potency, µM (series often up to 108 µM), inactives show top-dose activity change, negative = inhibition, hits mostly inhibitors; note: % is set by controls: 0 for no effect and ±100 for the full control effect
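Purified human 12hLO (150 nM final) in 25 mM Hepes, 0.01% Triton X-100, pH 7.0 was preincubated 15 min at room temperature with compound. Then 40 uM arachidonic acid was added, 30 min. Hydroperoxide was read by Fe-XO absorbance ratio 573/405 nm.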
Active calls of the source: *; ? = inconclusive; . = no result given; [ ] = another dose, or the depositor's remark. Unless noted, calls come from the whole dose curve; as a rule, active = well fitted curve in the direction sought with a large enough effect; inconclusive = small, poorly fitted or top-dose-only effect, or another doubt; inactive = no such curve, though single readings can be large; an effect the other way counts as inactive or inconclusive. Potency is the fitted concentration of half-maximal effect.

SMILES | Apoferritin bind | Glioma ERSR ind | BCR signal inh | 12-LOX inh
COc1ccc(OC)c(-n2c(-c3cccc(C)c3)n[nH]c2=S)c1 | -10% | 3% | 7% | 35µM*
Cc1[nH]c2ccccc2c1/C=C(\C#N)C(=O)NC1CC1 | -11% | 3% | ? | ?
COc1cccc(CCC(=O)N2CCC3(CC2)NC(=O)N(c2cccc(F)c2)N3)c1 | . | . | . | 5.6µM*
COc1cccc(Nc2nc(-c3sc(NC(=O)c4ccco4)nc3C)cs2)c1 | -13% | -1% | ? | 6.3µM*
COc1ccc(S(=O)(=O)N2CCN(Cc3ccco3)CC2)cc1 | 0% | -7% | 4% | 2.5µM*
Cc1ccc(C(=O)/C=C/c2cccc3ccccc23)o1 | . | . | . | 16µM*
c1ccc(CCCN2CCN(c3ccccn3)CC2)cc1 | 2% | -2% | 5% | 4.5µM*
C/C(=N\Nc1ccc(C)c(Cl)c1)c1ccncc1 | ? | 6% | ? | 45µM*
Cc1cccc(Nc2nc(-c3ccc([N+](=O)[O-])cc3)cs2)c1 | . | . | . | -23%
CCOc1ccc(C(NC(=O)/C=C/c2ccco2)c2ccc(OC)c(OC)c2)cc1 (configuration not stated) | -8% | -3% | -8% | ?
CCN1CCN(S(=O)(=O)c2ccc(Cl)c(C(=O)N(CC)Cc3ccccc3)c2)CC1 | . | -1% | 11% | ?
CC(C)CC(=O)Nc1nn2c(C(C)C)nnc2s1 | . | . | . | -26%
S=C(NCc1ccco1)Nc1ccc(Br)cn1 | -23% | 4% | -1% | ?
O=C1NC(=NC2CCCC2)C2(CCCN(CC3CCCCC3)C2)N1c1cccnc1 (configuration not stated) | . | . | . | 3%[6.33 µM]
Cc1cc(C)c(-n2[nH]nnc2=S)c(C)c1 | 5% | -6% | 10% | 11µM*
COc1ccc(-c2csc(C(C)(O)c3cccc(OC)c3)n2)cc1 (configuration not stated) | . | -1% | . | ?
Cc1ccc2nc(CO[C@H]3CN(C4CCCCC4)C[C@H]3F)[nH]c2c1 | . | . | . | 79%[176 µM]
N#Cc1ccc(C(=O)/C=C/c2ccsc2)cc1 | . | . | . | 3%
CC1=C(C(=O)OCC2CCCO2)C(c2ccccc2)C2=C(CCCC2=O)N1 (configuration not stated) | 41% | -3% | 18% | -28%
S=C(NCCc1ccc(Cl)cc1)NC1CCCC1 | -2% | 3% | ? | ?
O=C(O)c1ccc(CSc2nnc(-c3ccco3)o2)cc1 | 3% | -1% | 18µM* | 414%
c1ccc(-n2cc(CN3CCCCC3c3ccccn3)nn2)cc1 (configuration not stated) | . | . | . | 20µM*
N#CC1=C(N)Oc2c(oc(CO)cc2=O)C1c1ccccc1[N+](=O)[O-] (configuration not stated) | 31% | 1% | ? | 16µM*
CC1CCN(C(=O)CSc2n[nH]c(-c3cc(Br)ccc3O)n2)CC1 | . | . | . | 32µM*
c1csc(CNc2ncncc2-c2ccc3c(c2)OCO3)c1 | -13% | -1% | . | 28µM*
SMILES | Apoferritin bind | Glioma ERSR ind | BCR signal inh | 12-LOX inh
O=C(Cc1cn2ccsc2n1)N1CCCn2nc(C(O)C3CC3)cc2C1 (configuration not stated) | . | . | . | 45µM*
COCC(O)CNC(=O)COc1ccc2c(=O)c(-c3ccc(Cl)cc3)c(C)oc2c1 (configuration not stated) | . | . | . | -3%
CCOC(=O)C(NC(=O)c1cccc(C(F)(F)F)c1)(OCc1ccccc1)C(F)(F)F (configuration not stated) | . | . | . | 32%
COc1ccccc1-c1nccc(NCc2cccs2)n1 | . | -1% | . | 13µM*
CCCCCCCNC(=O)C1(CC2CC(c3cccc(Br)c3)=NO2)CCN(C(=O)CCCCCBr)CC1 (configuration not stated) | . | -5% | -1% | 40µM*
Cc1cc(C)nc(NC2=NCC(=O)N2c2ccc(C)c(Cl)c2)n1 | . | . | . | 39%
Cc1ccc(C(=O)NC(=S)Nc2ccccc2C(F)(F)F)cc1 | ? | 1% | -7% | 7.9µM*
O=C(NC1CCCC1)c1sc(=S)n2c1[nH]c(=O)c1ccccc12 | -12% | 0% | 8% | ?
COc1ccccc1-c1nnc(SCC(=O)N(C)C2(c3ccccc3Cl)CCCCC2=O)n1C (configuration not stated) | . | . | . | 13%
Cc1ccc(C(C)C)c(OCC(O)CN2CCN(CCO)CC2)c1 (configuration not stated) | 0% | -4% | 0% | 10µM*
CN1CCC(CNC(=O)Nc2csc3ccccc23)CC1 | 2% | 1% | 2% | 40µM*
COc1cccc(-c2nc(SCC(=O)Nc3nc(-c4ccccc4)c(C)s3)[nH]c(=O)c2C#N)c1 | -15% | -4% | 0% | 14µM*
Cc1ccccc1-n1c(=O)/c(=C\c2ccco2)s/c1=C(/C#N)C(=O)Nc1ccccc1 | -9% | -3% | ? | 35µM*
CC[N+](C)(CC)CCCOC(=O)C1(c2ccccc2)CCCC1 | . | . | . | 20µM*
CCCN1CCN(c2cc(C(=O)O)c3cc(NC(=O)C(C)C)ccc3n2)CC1 | . | . | . | 11µM*
COc1ccc2c(C)cc(=S)[nH]c2c1 | -17% | 1% | -6% | ?
COc1cc2c(cc1OC)C(c1ccc(-c3ccccc3Cl)o1)=NCC2 | -10% | 4% | ? | 40µM*
O=C(NC1CCCCCCC1)c1cc(C(F)(F)F)cc(C(F)(F)F)c1 | . | . | . | 1%
CCC(C)SSC(C)CC (configuration not stated) | . | . | . | 15%[176 µM]
Cc1[nH]c2ccccc2c1/C=N/NC(=S)NCc1ccccc1 | 0% | 4% | 2% | 35µM*
COc1ccc(N2CSC3=C(C#N)C(c4ccc(OC)c(OC)c4)CC(=O)N3C2)c(OC)c1 (configuration not stated) | -19% | -1% | 9% | ?
Cc1ccc(OCc2nc(C#N)c(N3CCCCCC3)o2)cc1 | . | . | . | -4%
Cc1[nH]c(SC(C)C(=O)Nc2cccc(S(=O)(=O)N(C)C)c2)nc1Cc1ccccc1 (configuration not stated) | . | . | . | 7%
COc1cccc(C2CC(=O)N3CN(C4CCCCC4)CSC3=C2C#N)c1 (configuration not stated) | -13% | -1% | . | 13µM*
Cc1ccc(C=Nc2ccc(Nc3ccccc3)cc2)s1 | . | . | . | 40µM*
SMILES | Apoferritin bind | Glioma ERSR ind | BCR signal inh | 12-LOX inh
NC(=O)c1c(NC(=O)c2ccccc2Cl)sc2c1CCC2 | 1% | 3% | -10% | 28µM*
N#Cc1c(N)nc2c(c1-c1cccc(O)c1)CCCCCC2 | ? | -5% | 0% | -4%
COCCN1CCCCCC(O)c2cc(C(=O)NCc3ccc(N4CCC(C)CC4)cc3)ccc21 (configuration not stated) | . | . | . | 11%
Cc1ccc(C(c2cc(Cl)c3cccnc3c2O)N2CCN(C)CC2)cc1 (configuration not stated) | ? | -2% | -3% | .
COc1ccc2sc(NC(=O)c3ccco3)nc2c1 | -16% | -9% | ? | 8.9µM*
O=C(Nc1ccc2oc(-c3cccnc3)nc2c1)c1ccc(Cl)c([N+](=O)[O-])c1 | . | . | . | -6%
Cc1cc(C)c(CNC(=O)c2nc(-c3ccc(CN(C)C)cc3)cc3c2ccn3C(C)C)c(=O)[nH]1 | . | . | . | 20%
Cc1ccc(S(=O)(=O)/N=C2\C=C(NS(=O)(=O)c3ccccc3)C(=O)c3ccccc32)c(C)c1 | . | -2% | . | ?
